The results in this text go back to ChEMBL document CHEMBL1961873, “Compounds: GSK PKIS; Assays: Nanosyn kinase panel” (2012).

Test [1] has as its target Fibroblast growth factor receptor 4 (Homo sapiens) (UniProt P22455). The conditions noted are these: at 1 µM.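 Also: reported figure is the averaged percent inhibition of FGFR4, from the GSK PKIS kinase screening panel.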
For test [2], the target named is Tyrosine-protein kinase Fgr (Homo sapiens) (UniProt P09769). The conditions noted are these: at 0.1 µM.
For test [3] the target is unchanged. The conditions noted are these: at 1 µM.
In test [4] the target is Vascular endothelial growth factor receptor 1 (Homo sapiens) (UniProt P17948). Conditions: at 0.1 µM.
Test [5] shares this target. Conditions: at 1 µM.
Test [6] has as its target Receptor-type tyrosine-protein kinase FLT3 (Homo sapiens) (UniProt P36888). The conditions noted are these: at 0.1 µM.
For test [7] the target is unchanged. The conditions noted are these: at 1 µM.
Test [8] relates to T1, Receptor-type tyrosine-protein kinase FLT3 (Homo sapiens), P36888 [D835Y].
T1 sequence (whole entry): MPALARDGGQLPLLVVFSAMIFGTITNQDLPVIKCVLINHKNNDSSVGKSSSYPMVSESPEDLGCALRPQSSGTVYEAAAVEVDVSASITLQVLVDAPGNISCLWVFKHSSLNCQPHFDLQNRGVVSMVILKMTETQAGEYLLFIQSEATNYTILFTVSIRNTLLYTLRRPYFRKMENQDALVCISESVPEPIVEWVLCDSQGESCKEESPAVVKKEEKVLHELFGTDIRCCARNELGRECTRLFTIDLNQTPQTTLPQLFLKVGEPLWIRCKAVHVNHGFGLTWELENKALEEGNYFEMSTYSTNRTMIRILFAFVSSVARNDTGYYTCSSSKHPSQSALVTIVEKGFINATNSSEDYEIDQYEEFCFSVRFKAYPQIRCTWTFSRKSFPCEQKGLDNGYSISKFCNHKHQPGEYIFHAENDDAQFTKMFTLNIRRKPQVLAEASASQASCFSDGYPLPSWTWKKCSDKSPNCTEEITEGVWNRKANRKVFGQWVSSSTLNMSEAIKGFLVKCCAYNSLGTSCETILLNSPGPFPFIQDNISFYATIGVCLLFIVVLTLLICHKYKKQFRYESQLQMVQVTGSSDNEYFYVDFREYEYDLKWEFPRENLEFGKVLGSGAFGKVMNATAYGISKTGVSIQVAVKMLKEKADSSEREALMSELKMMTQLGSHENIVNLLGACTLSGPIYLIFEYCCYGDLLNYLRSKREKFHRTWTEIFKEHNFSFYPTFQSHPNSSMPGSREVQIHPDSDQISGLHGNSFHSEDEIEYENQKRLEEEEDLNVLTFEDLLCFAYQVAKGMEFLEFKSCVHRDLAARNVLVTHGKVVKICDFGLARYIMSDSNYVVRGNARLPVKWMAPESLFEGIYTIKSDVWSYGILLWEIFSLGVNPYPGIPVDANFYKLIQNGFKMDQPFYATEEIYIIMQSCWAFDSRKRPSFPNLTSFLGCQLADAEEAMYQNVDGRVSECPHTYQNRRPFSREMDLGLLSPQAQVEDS
The conditions noted are these: at 0.1 µM.

In test [9] the target is Non-receptor tyrosine-protein kinase TYK2 (Homo sapiens) (UniProt P29597). The conditions noted are these: at 1 µM.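 Also: values are mean percent inhibition of TYK2 kinase.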
Test [10] has as its target T2, Tyrosine-protein kinase receptor TYRO3 (Homo sapiens) (UniProt Q06418).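 Also: reported percentages are averaged inhibition values of TYRO3 kinase activity.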
T2 sequence (whole entry): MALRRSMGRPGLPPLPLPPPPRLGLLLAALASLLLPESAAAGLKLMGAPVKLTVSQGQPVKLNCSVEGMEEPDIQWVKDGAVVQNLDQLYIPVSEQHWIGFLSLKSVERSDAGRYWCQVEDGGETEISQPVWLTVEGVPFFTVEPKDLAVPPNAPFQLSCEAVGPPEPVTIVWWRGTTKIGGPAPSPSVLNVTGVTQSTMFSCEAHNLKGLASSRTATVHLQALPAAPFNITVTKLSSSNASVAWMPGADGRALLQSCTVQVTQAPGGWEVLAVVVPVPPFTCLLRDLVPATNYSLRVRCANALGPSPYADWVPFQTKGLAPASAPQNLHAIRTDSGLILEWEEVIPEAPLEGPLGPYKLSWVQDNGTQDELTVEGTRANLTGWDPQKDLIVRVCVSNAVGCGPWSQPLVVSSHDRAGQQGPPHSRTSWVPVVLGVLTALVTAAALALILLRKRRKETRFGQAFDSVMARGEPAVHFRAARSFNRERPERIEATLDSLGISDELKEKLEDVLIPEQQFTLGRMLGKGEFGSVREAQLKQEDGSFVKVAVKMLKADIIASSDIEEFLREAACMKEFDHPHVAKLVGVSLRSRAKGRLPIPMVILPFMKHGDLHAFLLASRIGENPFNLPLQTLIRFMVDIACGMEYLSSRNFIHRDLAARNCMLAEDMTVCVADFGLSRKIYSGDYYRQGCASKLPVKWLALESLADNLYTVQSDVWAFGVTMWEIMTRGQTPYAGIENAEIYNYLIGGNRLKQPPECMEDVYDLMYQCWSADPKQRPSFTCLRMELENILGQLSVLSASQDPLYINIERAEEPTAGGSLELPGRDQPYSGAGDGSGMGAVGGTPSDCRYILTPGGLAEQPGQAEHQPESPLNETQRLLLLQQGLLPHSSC
Conditions: at 0.1 µM.

Fibroblast growth factor receptor 4 (Homo sapiens), sequence (P22455 22-802 limits assumed): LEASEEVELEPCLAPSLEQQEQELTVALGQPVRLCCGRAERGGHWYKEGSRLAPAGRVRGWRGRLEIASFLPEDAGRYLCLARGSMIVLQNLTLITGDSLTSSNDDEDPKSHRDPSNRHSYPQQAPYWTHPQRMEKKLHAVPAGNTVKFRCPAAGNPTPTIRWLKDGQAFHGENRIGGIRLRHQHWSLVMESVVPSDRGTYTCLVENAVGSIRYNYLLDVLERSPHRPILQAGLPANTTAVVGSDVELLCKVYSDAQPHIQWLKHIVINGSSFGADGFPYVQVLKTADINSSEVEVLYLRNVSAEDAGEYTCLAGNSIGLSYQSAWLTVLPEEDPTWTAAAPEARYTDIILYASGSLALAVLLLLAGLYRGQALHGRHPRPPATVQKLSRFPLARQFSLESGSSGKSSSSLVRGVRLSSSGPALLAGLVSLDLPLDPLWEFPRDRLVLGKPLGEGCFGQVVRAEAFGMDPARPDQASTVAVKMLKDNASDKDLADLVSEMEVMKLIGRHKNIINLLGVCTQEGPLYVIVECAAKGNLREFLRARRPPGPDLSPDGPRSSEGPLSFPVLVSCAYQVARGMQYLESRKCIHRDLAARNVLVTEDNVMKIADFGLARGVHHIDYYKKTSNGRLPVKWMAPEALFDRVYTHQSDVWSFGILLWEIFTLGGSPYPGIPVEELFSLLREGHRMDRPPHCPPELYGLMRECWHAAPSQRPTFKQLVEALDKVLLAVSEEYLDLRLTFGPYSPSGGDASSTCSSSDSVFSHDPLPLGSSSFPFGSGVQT
Non-receptor tyrosine-protein kinase TYK2 (Homo sapiens), sequence (P29597 whole entry): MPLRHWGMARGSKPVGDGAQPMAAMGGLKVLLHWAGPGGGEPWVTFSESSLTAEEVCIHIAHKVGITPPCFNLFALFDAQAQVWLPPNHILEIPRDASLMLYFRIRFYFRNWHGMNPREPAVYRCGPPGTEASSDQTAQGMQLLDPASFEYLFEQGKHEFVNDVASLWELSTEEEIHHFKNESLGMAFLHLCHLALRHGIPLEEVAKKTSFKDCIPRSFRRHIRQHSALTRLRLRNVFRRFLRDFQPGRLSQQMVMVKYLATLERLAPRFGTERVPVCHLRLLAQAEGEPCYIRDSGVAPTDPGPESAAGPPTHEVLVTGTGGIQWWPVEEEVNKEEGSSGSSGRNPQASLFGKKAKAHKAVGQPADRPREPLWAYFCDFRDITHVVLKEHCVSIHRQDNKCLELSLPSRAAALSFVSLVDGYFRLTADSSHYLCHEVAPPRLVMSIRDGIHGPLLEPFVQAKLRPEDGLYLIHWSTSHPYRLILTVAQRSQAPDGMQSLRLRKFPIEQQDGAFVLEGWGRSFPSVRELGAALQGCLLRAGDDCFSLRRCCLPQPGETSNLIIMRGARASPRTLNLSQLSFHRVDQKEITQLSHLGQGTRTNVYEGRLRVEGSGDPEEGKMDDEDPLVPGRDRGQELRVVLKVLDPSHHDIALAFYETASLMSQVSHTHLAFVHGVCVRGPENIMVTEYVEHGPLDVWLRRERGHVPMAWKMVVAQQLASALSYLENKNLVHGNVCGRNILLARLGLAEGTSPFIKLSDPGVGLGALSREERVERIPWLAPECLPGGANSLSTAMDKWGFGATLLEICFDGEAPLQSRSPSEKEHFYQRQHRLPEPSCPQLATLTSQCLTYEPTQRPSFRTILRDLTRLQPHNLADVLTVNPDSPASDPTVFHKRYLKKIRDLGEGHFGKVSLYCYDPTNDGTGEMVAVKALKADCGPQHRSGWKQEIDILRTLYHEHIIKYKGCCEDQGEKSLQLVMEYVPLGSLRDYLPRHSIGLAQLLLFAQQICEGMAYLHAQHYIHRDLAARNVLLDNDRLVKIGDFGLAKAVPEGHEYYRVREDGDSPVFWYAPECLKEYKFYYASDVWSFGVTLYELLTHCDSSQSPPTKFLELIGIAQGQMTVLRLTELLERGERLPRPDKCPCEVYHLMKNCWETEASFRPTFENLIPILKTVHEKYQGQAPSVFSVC
Vascular endothelial growth factor receptor 1 (Homo sapiens), sequence (P17948 whole entry): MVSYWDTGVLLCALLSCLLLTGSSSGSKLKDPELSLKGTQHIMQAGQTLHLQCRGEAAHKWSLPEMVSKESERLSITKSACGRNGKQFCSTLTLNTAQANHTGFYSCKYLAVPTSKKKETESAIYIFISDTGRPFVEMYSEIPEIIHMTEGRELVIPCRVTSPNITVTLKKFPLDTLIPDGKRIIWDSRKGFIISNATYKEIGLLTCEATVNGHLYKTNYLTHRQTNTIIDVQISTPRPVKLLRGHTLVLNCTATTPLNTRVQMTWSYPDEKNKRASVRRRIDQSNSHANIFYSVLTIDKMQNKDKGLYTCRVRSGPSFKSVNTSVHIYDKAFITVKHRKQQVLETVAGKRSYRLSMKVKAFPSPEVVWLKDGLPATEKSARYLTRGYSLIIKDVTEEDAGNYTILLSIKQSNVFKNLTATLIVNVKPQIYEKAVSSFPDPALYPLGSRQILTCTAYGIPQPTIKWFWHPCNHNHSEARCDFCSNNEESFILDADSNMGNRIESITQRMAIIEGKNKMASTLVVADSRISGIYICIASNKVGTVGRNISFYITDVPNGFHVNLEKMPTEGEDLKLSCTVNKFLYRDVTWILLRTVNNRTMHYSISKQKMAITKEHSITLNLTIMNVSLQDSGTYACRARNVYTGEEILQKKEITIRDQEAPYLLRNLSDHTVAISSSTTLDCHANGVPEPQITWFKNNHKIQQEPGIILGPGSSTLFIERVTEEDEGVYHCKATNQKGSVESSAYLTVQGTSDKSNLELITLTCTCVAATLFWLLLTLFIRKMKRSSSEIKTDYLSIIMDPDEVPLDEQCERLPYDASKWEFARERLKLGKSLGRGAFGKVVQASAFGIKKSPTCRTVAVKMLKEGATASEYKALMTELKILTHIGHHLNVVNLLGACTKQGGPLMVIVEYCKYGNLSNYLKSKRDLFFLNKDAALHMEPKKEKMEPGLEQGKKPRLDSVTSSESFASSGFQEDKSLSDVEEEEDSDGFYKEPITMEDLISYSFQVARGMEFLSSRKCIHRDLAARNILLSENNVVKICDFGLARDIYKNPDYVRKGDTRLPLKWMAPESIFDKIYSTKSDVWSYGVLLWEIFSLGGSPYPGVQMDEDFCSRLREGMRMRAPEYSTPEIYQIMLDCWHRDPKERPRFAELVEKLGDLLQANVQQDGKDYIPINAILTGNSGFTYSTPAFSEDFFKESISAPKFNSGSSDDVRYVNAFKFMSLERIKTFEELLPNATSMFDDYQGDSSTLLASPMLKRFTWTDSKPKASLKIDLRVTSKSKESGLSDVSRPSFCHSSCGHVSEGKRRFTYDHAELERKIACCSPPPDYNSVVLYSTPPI
Tyrosine-protein kinase Fgr (Homo sapiens), sequence (P09769 2-529 limits assumed): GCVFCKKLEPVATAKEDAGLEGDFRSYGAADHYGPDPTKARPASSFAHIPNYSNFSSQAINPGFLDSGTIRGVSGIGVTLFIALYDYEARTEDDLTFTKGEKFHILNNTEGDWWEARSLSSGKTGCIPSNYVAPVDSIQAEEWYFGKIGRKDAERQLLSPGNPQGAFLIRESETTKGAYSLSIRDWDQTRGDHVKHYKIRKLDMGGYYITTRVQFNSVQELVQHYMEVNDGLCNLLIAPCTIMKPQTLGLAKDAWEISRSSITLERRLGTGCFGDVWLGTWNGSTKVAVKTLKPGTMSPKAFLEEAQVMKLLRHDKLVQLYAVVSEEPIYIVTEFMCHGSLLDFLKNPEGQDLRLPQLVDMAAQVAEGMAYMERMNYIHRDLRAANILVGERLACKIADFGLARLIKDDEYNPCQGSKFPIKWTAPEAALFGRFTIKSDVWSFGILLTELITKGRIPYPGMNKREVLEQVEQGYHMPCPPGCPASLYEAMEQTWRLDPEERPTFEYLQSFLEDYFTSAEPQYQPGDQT

For `N#Cc1c(NC(=O)CN2CCOCC2)sc2c1CCCC2`, the inhibition in [1] worked out at 2.81%; in test [2], 2.52%; in [3], 4.31%; in [4] it was 0.23%; in [5] it was 4.24%; in [6] it was 1.8%. The inhibition in [7] was 4.78%; in [8] it was 0.3%; in [9], -0.83%; in [10], 2.15%.

For `CCc1nn2ncccc2c1-c1ccnc(NC2CC2)n1`, the inhibition in test [1] is 1.27%; in test [2], 3.49%; in test [3], 3.74%; in test [4], 0.02%; in test [5] it was 2.1%; in test [6], 3.16%. Moreover, the inhibition in test [7] is 3.41%; in test [8], -7.04%; in [9], 2.1%; in test [10], -0.14%.

As for `COc1ccc(-c2oc3ncnc(N)c3c2-c2ccc(NC(=O)Nc3cc(C(F)(F)F)ccc3F)cc2)cc1`, the inhibition came out at 48.5% in test [1]; 17% in [2]; 61% in test [3]; 47.8% in test [4]; 96.7% in [5]; 22.1% in [6]. In addition, the values for the inhibition in [8], in [9] and in test [10] were 12.7%, 0.14% and 8.25%, respectively.

As to `Nc1ncc(-c2cccc(S(N)(=O)=O)c2)c2scc(-c3ccc(F)c(Cl)c3)c12`, the inhibition was found to be 5.88% in test [1]; 10.9% in test [2]; 45.8% in test [3]; 4.56% in [4]; 14.9% in test [5]; 1.34% in test [6]. Also, the inhibition was 5.98% in test [7], -3.2% in [8], -2.5% in [9] and 4.05% in [10].

As to `CCN(CC)S(=O)(=O)c1ccc(OC)c(Nc2ncc(-c3ccccc3)o2)c1`, the inhibition in test [1] was determined as 3.57%; in test [2], 10.4%; in test [3] it was 38.8%; in test [4], 7.45%; in test [5] it was 30.6%; in test [6], 10.2%. The inhibition in test [7] was found to be 53.4%; in test [8] it was 17.9%; in [9] it was 0.12%; in test [10] it was 8.1%.

Take `COc1cccc(-c2c[nH]c3c(N/N=C/c4ccncc4)ncnc23)c1`: the inhibition was 2.46% in [1]; 14.2% in test [2]; 54.2% in test [3]; 2.08% in test [4]; 18.4% in test [5]; 6.9% in [6]. Also, the inhibition in [7] was determined as 39%; in [8], 16.4%; in test [9] it was 10.5%; in test [10] it was 7.3%.

Take `COC(=O)Nc1nc2ccc(S(=O)(=O)c3ccc(NC(=O)Nc4cc(C(F)(F)F)ccc4F)cc3)cc2[nH]1`: the inhibition in test [1] is 0.83%; in test [2] it was 0.25%; in test [3] it was 6.79%; in test [4] it was 0.68%; in test [5], -0.67%; in test [6], -0.31%. The inhibition was 3.96% in test [7], -2.76% in test [8], 0.09% in test [9] and 0.25% in test [10].

For `CC(C)COC(=O)c1ccc2c(c1)/C(=C/Nc1ccc(S(N)(=O)=O)cc1)C(=O)N2`, the inhibition in test [1] stood at 2.26%; in test [2] it was 4.59%; in [3], 32%; in test [4], 4.68%; in [5], 39.4%; in test [7] it was 56%. Moreover, the values for the inhibition in test [8], in [9] and in [10] were 58.7%, 4.42% and 0.69%, respectively.

Regarding `CCn1c(-c2nonc2N)nc2cnc(Oc3cccc(NC(=O)c4ccc(N(C)C)cc4)c3)cc21`, the inhibition was -0.05% in test [1]; 0.55% in test [2]; 2.13% in test [4]; 4.41% in test [5]; 0.6% in [6]; 1.09% in test [7]. For the same compound, the inhibition is -1.65% in test [8], -0.04% in test [9] and 0.1% in test [10].

As for `CCOc1ccc2c(-c3ccnc(Nc4cccc(C(F)(F)F)c4)n3)cnn2n1`, the inhibition in test [1] is -0.95%; in test [2], 2.53%; in test [3] it was 5.2%; in test [4], -0.98%; in test [5], 1.9%; in test [6], -0.37%. Besides, the inhibition in [7] was 5.14%; in test [9], 0%; in [10], 0.79%.

For the compound `[O-][S+]1CCN(Cc2ccc(-c3ccc4ncnc(Nc5ccc(OCc6cccc(F)c6)c(Cl)c5)c4c3)o2)CC1`, the inhibition in test [1] was 0.31%; in [2] it was 3.65%; in test [3] it was 6.21%; in test [4] it was 0.35%; in test [5] it was -0.47%; in [6], 4.64%. Besides, the inhibition was 5.03% in test [7], 1.35% in test [8], -4.3% in [9] and 3.67% in [10].

Take `COc1ccc(-c2cc(-c3c[nH]nc3-c3ccccn3)ccn2)cc1`: the inhibition in test [1] was determined as 6.88%; in test [2] it was 5.33%; in test [3], 4.21%; in test [4], 3.66%; in test [5] it was 8.02%; in test [6] it was 3.81%. Besides, the inhibition in test [8] is 1.47%; in test [9], -4.16%; in test [10], 2.81%.

On to `Fc1cccc(COc2ccc(Nc3ncnc4sc(-c5ccco5)cc34)cc2Cl)c1`, for which the inhibition in [1] is -0.7%; in test [2], 3.8%; in test [3], 8.35%; in test [4], 2.39%; in test [5] it was 2.46%; in test [7], 4.08%. The inhibition in [8] was -8.41%; in [9], -1.9%; in test [10] it was 5.86%.

Consider `CNC(=O)c1cccc(C#Cc2cncnc2Nc2ccc(OCc3cccc(F)c3)c(Cl)c2)c1`, for which the inhibition in [1] worked out at 1.45%; in test [2], 4.48%; in test [3], 6.13%; in test [4] it was 1.95%; in test [5], 1.32%; in test [6], 1.74%. The inhibition is 3.22% in [7], 1.13% in test [8], 0.07% in test [9] and 3.38% in [10].
